The nature of test [1]: HPAF-II Cancer Cell Toxicity qHTS against the NCATS CANVASS Library (AID 1347346). Further: nearly all actives have a fitted effect of over 55% in size. Further: potency means the concentration at half of the fitted maximal effect. Put shortly:
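HPAF-II cells were seeded at 1000 cells/well, allowed to settle for 4 h at 37 degrees C, then exposed to compounds in an 11-point series for 72 h. Viability was read by CellTiter-Glo luminescence.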

Test [2] is described as follows: HPAF-II 24hr Apoptosis Induction qHTS against the NCATS CANVASS Library (AID 1347356). An outline of the steps: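 HPAF-II cells (500/well) in DMEM + 10% FBS were treated with an 11-point compound series for 24 hours at 37 degrees C. Caspase-3/7 activity was then read by Caspase-Glo DEVD luminescence after 15 min.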
Test [3] can be described thus: HEK293 18hr Apoptosis Induction qHTS against the NCATS CANVASS Library (AID 1347357). An outline of the steps: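 HEK293 cells (500/well, DMEM + 10% FBS) treated with an 11-point series for 18 h at 37 degrees C. Caspase-3/7 activity read by Caspase-Glo luminescence after 15 min at room temperature.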
On the technique in general: Quantitative high-throughput screening tests each substance at several concentrations.

Test [4] can be described thus: HPAF-II 12hr Apoptosis Induction qHTS against the NCATS CANVASS Library (AID 1347358). Put shortly:
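HPAF-II cells (500/well, DMEM + 10% FBS) were exposed to compounds for 12 hours at 37 degrees C. Caspase-3/7 activity was then read by Caspase-Glo 3/7 luminescence after 15 min at room temperature.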

Test [5] can be described thus: HPAF-II 18hr Apoptosis Induction qHTS against the NCATS CANVASS Library (AID 1347360). An outline of the steps:
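HPAF-II cells at 500/well were exposed for 18 h at 37 C to an 11-point compound series. Caspase-3/7 activity was read by Caspase-Glo luminescence after 15 min at RT.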

Test [6] is described as follows: HEK293 12hr Apoptosis Induction qHTS against the NCATS CANVASS Library (AID 1347361). An outline of the steps:
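HEK293 cells (500/well) were exposed to an 11-point qHTS concentration series for 12 hours at 37 degrees C. Caspase-3/7 activity was then read by DEVD-substrate luciferase luminescence after 15 min at room temperature.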

Test [7] relates to NAD(P)H diaphorase (Clostridium kluyveri). In words: Diaphorse counterscreen qHTS: Assay Interference Panel against the NCATS CANVASS Library (AID 1347362). An outline of the steps: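 Clostridium kluyveri diaphorase in PBS with 0.01% Tween-20 was preincubated 15 min at room temperature in the dark with compounds (11-point series). Resorufin fluorescence (ex 525/20, em 598/25) was read 5 min after adding resazurin/NADH.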
For orientation: A counterscreen serves to expose hits that act by an unwanted route or on another target.

Test [8] addresses Luciferin 4-monooxygenase (Photinus pyralis) (UniProt P08659). The experiment in a line: Firefly luciferase counterscreen qHTS: Assay Interference Panel against the NCATS CANVASS Library (AID 1347363). Further: series mostly up to about 57 µM. Put shortly: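 Purified P. pyralis luciferase was added to compounds (11-point series) preincubated 15 min at room temperature with substrate containing 0.013 mM D-luciferin and 0.013 mM ATP; luminescence was read after 5 min.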

Test [9] can be described thus: MCF7 Cancer Cell Toxicity qHTS against the NCATS CANVASS Library (AID 1347369). Put shortly: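 MCF7 cells (500/well) were exposed 72 h at 37 °C to compounds in an 11-point series. Viability was read as ATP content by CellTiterGlo luminescence.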
Test [10] is described as follows: qHTS for ATAD5 Antagonist screened against the NCATS CANVASS Library (AID 1347370). Further: nearly all actives have a fitted effect of over 65% in size. Further: potency means the concentration at half of the fitted maximal effect. Put shortly: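 HEK293T cells with a stably integrated ATAD5-controlled luciferase reporter were exposed to compounds (11-pt) alongside 10 uM 5-fluorouridine as ATAD5 stabilizer for 16hr at 37C. Viability was read by CellTiter-Fluor fluorescence, then ATAD5 by luminescence.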
The nature of test [11]: J3T Cancer Cell Toxicity qHTS against the NCATS CANVASS Library (AID 1347371). Further: potency means the concentration at half of the fitted maximal effect. Put shortly: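 J3T dog glioma cells (500 cells/well) were exposed to compounds in an 11-point series for 72 hr at 37C, 5% CO2. Cytotoxicity was read as ATP content by CellTiterGlo luminescence.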
Test [12] deals with Nuclear receptor subfamily 1 group I member 3 (Homo sapiens) (UniProt Q14994). In words: qHTS for Constitutive Androstane Receptor (CAR) Antagonist screened against the NCATS CANVASS Library (AID 1347372). Further: potency means the concentration at half of the fitted maximal effect. Put shortly: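 HepG2 cells stably carrying hCAR and a CYP2B6-2.2kb luciferase reporter were exposed to compounds plus 50 nM CITCO for 24hr at 37C. CAR activity was read by ONE-Glo luminescence, with viability measured first by CellTiter-Fluor.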
Chain of Nuclear receptor subfamily 1 group I member 3 (Homo sapiens) (Q14994 whole entry, looked up): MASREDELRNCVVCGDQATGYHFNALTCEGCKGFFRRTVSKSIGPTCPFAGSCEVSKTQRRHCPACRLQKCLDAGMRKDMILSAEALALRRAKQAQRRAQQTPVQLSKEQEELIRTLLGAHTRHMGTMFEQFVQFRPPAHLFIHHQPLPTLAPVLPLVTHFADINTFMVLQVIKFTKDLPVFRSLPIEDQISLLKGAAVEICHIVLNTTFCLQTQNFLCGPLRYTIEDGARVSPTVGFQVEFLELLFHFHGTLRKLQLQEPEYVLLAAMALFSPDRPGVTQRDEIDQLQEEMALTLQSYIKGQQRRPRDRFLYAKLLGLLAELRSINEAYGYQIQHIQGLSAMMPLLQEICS

The target is the same in test [13]. In words: qHTS for Constitutive Androstane Receptor (CAR) Agonist screened against the NCATS CANVASS Library (AID 1347373).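 Further: every well also contained 1.5 µM PK11195 alongside the test compound.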 An outline of the steps: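 HepG2 cells stably expressing hCAR and a CYP2B6-2.2kb luciferase reporter were treated for 24hr at 37C with compounds (11-point qHTS) in the presence of 1.5uM PK11195. Reporter activation was read by ONE-Glo luminescence.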

Test [14] in a line: qHTS for Hypoxia signaling pathway (HIF-1) agonists against the NCATS CANVASS Library (AID 1347375). Put shortly: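 HRE-bla ME-180 cells (beta-lactamase reporter under hypoxia responsive element) in 0.5% dialyzed FBS medium, 5 h at 37C, then compound 17 h, 11-point qHTS series. CCF4-AM FRET substrate 2 h RT; 460/530 nm emission read.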
Test [15] in a line: 10-beta competent E. coli microbial cell viability qHTS against the NCATS CANVASS Library (AID 1347376). Further: series mostly up to about 46 µM. An outline of the steps: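 10-beta competent E. coli (0.9 OD culture diluted to 0.2 OD) exposed to compounds in an 11-point qHTS series, incubated overnight at 37C, 5% CO2. Viability read as ATP by BacTiter-Glo luminescence after 20 min at room temperature.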
A short description of test [16]: Cytotoxicity qHTS for assessment of Hepg2 cells membrane integrity screened against the NCATS CANVASS Library (AID 1347387). Put shortly: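 HepG2 cells (2000/well) attached overnight at 37C, then received compounds in an 11-point series at 0.59 nM - 46 uM final for 5 hr. LDH release was detected fluorometrically (ex 560/em 590 nm) with CytoTox-ONE reagent after 10 min at room temperature.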

A short description of test [17]: qHTS for Activators of p53 Stress Response Pathway screened against the NCATS CANVASS Library (AID 1347388). Put shortly:
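p53RE-bla HCT-116 cells (4000/well) were plated 5 h at 37C, exposed to compounds for 16 h at 37C over an 11-point concentration series, then loaded with CCF4 for 2 h at room temperature; 460/530 nm emission ratio read.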

Test [18] in a line: qHTS for activators of dead-cell proteases activity screened against the NCATS CANVASS Library (AID 1347392).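 Further: luminescence from protease leaking out of membrane-damaged cells cleaving impermeant substrate; rising signal means more cytotoxicity.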 Further: potency means the concentration at half of the fitted maximal effect. Put shortly: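 HepG2 cells (2000/well) attached 18 h at 37C, then exposed 5 h to compounds (11-point qHTS). Dead-cell protease activity read as luminescence from cell-impermeant AAF-aminoluciferin substrate after 15 min at room temperature.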
The nature of test [19]: Viability qHTS for inhibitors of the SERCaMP assay screened against the NCATS CANVASS Library (AID 1347400). Further: nearly all actives have a fitted effect of over 70% in size. Further: potency means the concentration at half of the fitted maximal effect. Put shortly:
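SH-SY5Y-GLuc SERCaMP MJH297-derived cells (1000 cells/well) were pre-incubated 4 h at 37C, then exposed to compounds for 48 h. Viability was read as CellTiter-Glo luminescence; bortezomib served as positive control.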

Inconclusive results are not listed. Activity calls are given as the source filed them. The call rests on the fitted dose curve; in most records, active means well fitted curve in the direction sought with a large enough effect; inconclusive means small, poorly fitted or top-dose-only effect, or another doubt; inactive means no such curve, though single readings can be large; an effect the other way counts as inactive or inconclusive.

Chain of Luciferin 4-monooxygenase (Photinus pyralis) (P08659 whole entry, looked up): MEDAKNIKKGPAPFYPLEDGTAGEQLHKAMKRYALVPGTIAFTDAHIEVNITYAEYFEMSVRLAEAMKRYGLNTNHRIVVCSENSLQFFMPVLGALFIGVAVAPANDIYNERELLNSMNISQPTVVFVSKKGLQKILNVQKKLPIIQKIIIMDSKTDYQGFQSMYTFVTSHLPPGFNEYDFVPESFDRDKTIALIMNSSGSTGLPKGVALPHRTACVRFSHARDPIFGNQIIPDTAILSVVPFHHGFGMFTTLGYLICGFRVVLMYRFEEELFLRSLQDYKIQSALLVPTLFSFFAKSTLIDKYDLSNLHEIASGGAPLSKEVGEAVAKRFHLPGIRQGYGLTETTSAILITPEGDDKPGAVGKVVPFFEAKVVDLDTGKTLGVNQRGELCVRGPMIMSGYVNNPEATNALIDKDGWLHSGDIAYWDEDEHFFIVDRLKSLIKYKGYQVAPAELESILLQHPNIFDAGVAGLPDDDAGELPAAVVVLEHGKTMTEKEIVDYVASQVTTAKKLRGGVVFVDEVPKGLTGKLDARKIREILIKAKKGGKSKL

`O=Cc1ccc2n1C[C@]1(C[C@H](O)[C@@H](CO)O1)OC2`: the Potency entry in [1], in test [3], in test [4], in test [5], in [7] and in test [8] was “inactive” each time. Besides, the Potency result in test [9], in test [10], in test [11], in test [12], in test [13] and in [17] was “inactive” throughout. Besides, the Potency entry in [18] and in [19] was “inactive” throughout. Also, the molecule was classed as inactive in test [2], in test [6], in test [14], in test [15] and in test [16].
Consider `CO/C=C/C(=O)c1cc2cnc3c(N)cc(=NC(=O)C(C)C)c([nH]1)c23`, for which the result in test [2], in test [6] and in test [15] was inactive. For the same molecule, the Potency entry in [3], in test [7], in test [8], in test [9] and in test [13] was “inactive” throughout. Moreover, the Potency in test [10] is 0.741 µM (active); in [11] it was 0.743 µM (active); in test [12], 0.295 µM (active); in test [18], 23.4 µM (active); in test [19] it was 0.381 µM (active).
With `CC(C)=CC[C@H]1C[C@@]2(CC=C(C)C)C(=O)[C@](CC=C(C)C)(C(=O)C(C(=O)c3ccccc3)=C2O)C1(C)C`, the Potency in [1] was 6.68 µM (active). The outcome in [2], in test [6], in test [14], in test [15] and in [16] was inactive. The Potency result in test [3], in test [4], in test [5], in test [7], in test [8] and in [9] was “inactive” each time. Further, the Potency result in [12], in [13], in test [17], in [18] and in [19] was “inactive” each time.
On to `COC(=O)c1cc2cc3c(c(O)c2c(=O)o1)OC1(CC3)CC2=C(O1)C(=O)c1c(O)c(OC)cc(OC)c1C2=O` (stereo not drawn), for which, in test [1], the Potency was 18.8 µM (active). The outcome in [2], in test [6], in test [14], in [15] and in test [16] was inactive. Moreover, the Potency result in test [3], in [4], in [5], in test [8], in [10] and in test [11] was “inactive” each time. The Potency entry in [12], in test [13] and in test [18] was “inactive” in each case.
`C/C(=C\[C@H](C)C(=O)C[C@H](O)CC1CC(=O)NC(=O)C1)[C@@H]1OC(=O)CCCC/C=C/C[C@@H](O)[C@@H]1C`: the outcome in test [2], in test [6], in test [14], in test [15] and in [16] was inactive. The Potency result in test [3], in [4], in [5], in test [7], in [8] and in [9] was “inactive” in each case. In addition, the Potency entry in test [13], in test [17] and in test [18] was “inactive” throughout. Moreover, the Potency in [10] is 8.31 µM (active); in test [12], 13.2 µM (active).
Consider `O=Cc1ccc2n1C[C@]1(OC2)O[C@H](CO)[C@@H](O)[C@@H]1O`, for which the Potency result in [1], in test [3], in [4], in [5], in test [7] and in test [8] was “inactive” in each case. Also, the Potency result in test [9], in [10], in test [11], in [12], in test [13] and in test [17] was “inactive” throughout. Moreover, the Potency entry in test [18] and in [19] was “inactive” throughout. The molecule was classed as inactive in test [2], in [6], in test [14], in test [15] and in test [16].
As to `CC1(C)CC[C@]2(CO)CC[C@]3(C)C(=CCC4[C@@]5(C)CC[C@H](O)C(C)(C)C5CC[C@]43C)C2C1` (stereo partly drawn), the Potency entry in [1], in test [3], in test [4], in [5], in [7] and in [8] was “inactive” each time. Besides, the Potency result in test [9], in [10], in test [11], in test [12], in [13] and in test [17] was “inactive” in each case. The Potency entry in test [18] and in test [19] was “inactive” each time. The molecule was called inactive in test [2], in test [6], in test [14], in test [15] and in [16].

These data come from PubChem BioAssay (NCATS).
